Hits are enriched below; roughly 0.47% of the tested compounds scored in any of these assays.
TcdB GH inh = TcdB glycohydrolase inhibitors, primary screen, biochemical, single point, plate reader; Toxin B (Clostridioides difficile), P18177; TcdB glycohydrolase enzymatic assay; inhibition, % at 9.99 µM; actives 0.24% (n = 350,000); in the data active = inhibition above about 10%
FadD28 binding = inhibitors of FadD28 bisubstrate probe binding, primary screen, biochemical, fluorescence polarization, single point; inhibition, % at 12.5 µM; actives 0.22% (n = 360,000); Mycobacterium tuberculosis FadD28 fatty-acid-AMP ligase; AID 588549, 2011; in the data active = inhibition above about 8.5%, passing the limit was not always enough
Y pestis TopoI = Yersinia pestis topoisomerase I inhibitors, primary screen, biochemical, cleavage product accumulation, plate reader, single point; DNA topoisomerase I (Yersinia pestis CO92); Y. pestis Topo-I cleavage product accumulation; activity, % at 10 µM; actives 0.064% (n = 360,000); AID 504884, 2011; in the data active = activity above about 50%, passing the limit was not always enough
BioA inh-1 = M. tuberculosis BioA enzyme inhibitors, primary screen, biochemical, plate reader, single point, HTS | actives 0.096% (n = 360,000) | 7,8-diaminopelargonic acid synthase BioA (Mycobacterium tuberculosis) | purified M. tuberculosis BioA enzyme | inhibition, % at 9.99 µM; in the data active = inhibition above about 40%
BioA inh-2 = Mtb BioA enzyme inhibitors, dose response, biochemical, plate reader, cherry-pick samples, set 03. purified BioA enzyme. 310 tested, under 10 active. max activity, %. AID 651679, 2012. shares compounds with BioA inh-1;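 note: top concentration of the dilution series was 10 µM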
HepG2 cytotox = cytotoxicity in HepG2 cells, dose response, cytotoxicity control, cell-based, plate reader, cherry-pick, two tests; shares compounds with BioA inh-1; max activity, %; 310 tested, under 10 active
3T3 cytotox 5 = cytotoxicity in NIH3T3 fibroblasts, dose response, cytotoxicity control, cell-based, plate reader, cherry-pick, two tests; shares compounds with BioA inh-1; activity change, negative = cytotoxicity, % at 26 µM; 310 tested, under 10 active
The depositor's hits bear a star; i = inactive; ? = inconclusive; / = no result given; [ ] = another dose, or the depositor's remark. Unless noted, the rule behind the calls is not given here.

SMILES	TcdB GH inh	FadD28 binding	Y pestis TopoI	BioA inh-1	BioA inh-2	HepG2 cytotox	3T3 cytotox 5
Cc1ccc(Cc2c(C)nc3nc(SCC(=O)NCc4ccco4)nn3c2C)cc1	/	-1	17	50*	-6	12	0
COc1ccc(C)c2sc(NC(=O)c3cccc(N4C(=O)CCC4=O)c3)nc12	0	-3	14	0	/	/	/
O=C(Cc1cccs1)N/N=C\c1ccc(O)cc1	/	1	2	0	/	/	/
CCCCCCCCCCCCCCCCn1cc[n+](C)c1	3	49*	-17	/	/	/	/
CC(C)Sc1nnc(NC(=O)c2ccco2)s1	22*	-4	4	-2	/	/	/
O=C1CCCc2c1cc(C(=O)NCCCN1CCOCC1)c(=O)n2-c1ccc(Cl)cc1	3	1	12	45*	-5	-4	-2
COc1ccc2[nH]c(=O)c(CN(Cc3ccccc3)C(=S)NCC3CCCO3)cc2c1 (configuration not stated)	1	0	23	/	/	/	/
COc1ccc(NC2c3ccccc3C(=O)N2c2cccnc2)cc1Cl (configuration not stated)	0	-4	1	51*	-7	-16	-3
COc1ccc(C(CNC(=O)c2ccc(Br)o2)N2CCN(C)CC2)cc1 (configuration not stated)	1	-1	-3	0	/	/	/
COCCCNC1=C(Cl)C(=O)c2ccccc2C1=O	1	-2	-7	3	/	/	/
CC(=O)c1ccc(C(=O)N2CCCC(C(=O)c3cc(F)ccc3F)C2)s1 (configuration not stated)	-2	-1	-4	38	/	/	/
O=c1oc2cc(O)c(Cl)cc2c2ccccc12	/	-2	3	1	/	/	/
O=C(C[C@H]1C[C@H]2c3cc(NC(=O)c4cccnc4)ccc3O[C@H]2[C@H](CO)O1)NCc1ccccn1	1	/	/	40*	-2	i	-6
COC(=O)c1cc(-c2c(C)nn(-c3ccccc3)c2C)n[nH]1	/	-4	4	16	/	/	/
CCCc1cc2c(=O)c(-c3cscn3)c(C(=O)OCC)oc2cc1O	2	-2	-3	0	/	/	/
Cc1cccc(NC(=O)CN2C(=O)N/C(=C\c3cccn3-c3cccc(C(=O)O)c3)C2=O)c1	-2	18*	13	/	/	/	/
COc1cc(/C=C2\SC(=S)N(CC(=O)Nc3ccccn3)C2=O)cc(OC)c1OC	1	1	2	/	/	/	/
Nc1c(Cl)ncnc1NCCc1ccc(O)cc1	11*	-6	1	/	/	/	/
CC1=NN(c2nc(-c3ccc(Cl)cc3)cs2)C(=O)C1	/	?	-14	/	/	/	/
COc1ccc(Br)cc1CN1CCN(CCO)CC1	/	-1	2	-2	/	/	/
CCOc1ncccc1C(=O)OCC(=O)c1cccc(Br)c1	0	1	-14	/	/	/	/
O=C(CSc1nc2c(c(=O)n1-c1ccccc1)SCC2)N1CCOCC1	2	-2	-9	88*	5	16	2
COc1ccc(NC(=O)CC2SC(N3CCOCC3)=NC2=O)c(OC)c1 (configuration not stated)	1	-1	5	0	/	/	/
COc1ccccc1C(=O)Nc1cccc(Oc2c(F)c(F)c(F)c(F)c2F)c1	13*	-3	16	-2	/	/	/
COc1ccc2c3c(n(C)c2c1)[C@H](CO)N(C)CC31CN(S(=O)(=O)c2cccs2)C1	0	/	/	/	/	/	/
SMILES	TcdB GH inh	FadD28 binding	Y pestis TopoI	BioA inh-1	BioA inh-2	HepG2 cytotox	3T3 cytotox 5
O=C(CNC(=O)c1ccc(Cl)cc1)OCCCOC(=O)CNC(=O)c1ccc(Cl)cc1	1	-5	18	1	/	/	/
O=C(Nc1cccnc1)c1ccc(Oc2ccccc2)cc1	/	-3	-4	69*	-9	-8	6
COc1ccccc1NC(=O)N[C@H]1CC[C@@H](CCn2cc(-c3cccnc3)nn2)O[C@H]1CO	-1	/	/	33	/	/	/
COc1cccc(-c2nnc(SCc3nc4ccccc4[nH]3)n2N)c1	/	-3	-6	/	/	/	/
COc1ccccc1NC(=O)N[C@@H]1CC[C@H](CCn2cc(-c3cccnc3)nn2)O[C@H]1CO	0	/	/	57*	5	i	-9
CCC(=O)N1CC[C@@H]2[C@H]1c1cc(-c3cccc(F)c3)ccc1N(C)[C@H]2CO	/	/	/	42*	-5	i	-2
COCCN1C(=O)c2ccc(C(=O)Nc3cccnc3)cc2C1=O	-1	-3	-6	59*	-7	-12	3
CNc1nc(N)c([N+](=O)[O-])c(Nc2cccc(F)c2)n1	1	0	3	-1	/	/	/
CCOC(=O)C1=C(C)N(C)C(=O)NC1c1cccc([N+](=O)[O-])c1 (configuration not stated)	1	-5	4	0	/	/	/
CCCOC(=O)c1cc(-c2ccc(/C=C3/C(=O)N(C)C(=O)C(C#N)=C3C)o2)ccc1Cl	/	0	2	4	/	/	/
O=C(CSc1nc2c(c(=O)n1-c1ccccc1)SCC2)N1CCN(c2ccccc2)CC1	1	0	33	47*	-2	-9	-5
O=C(Cc1ccccc1)N1CC[C@@H]2[C@H](CO)Nc3ccc(Br)cc3[C@@H]21	0	/	/	44*	5	i	-10
CCOC(=O)Cc1csc(NS(=O)(=O)c2ccc(Cl)cc2)n1	-1	-3	2	/	/	/	/
COc1ccccc1OCCn1cc(/C=C(\C#N)C(=O)NCc2ccco2)c2ccccc21	/	-2	13	-1	/	/	/
O=C(c1ccncc1)N1CC[C@H]2[C@H](CO)Nc3ccc(Br)cc3[C@H]21	/	/	/	59*	12	i	-7[23.5 µM]
Cc1nn(CCC(=O)O)c2nc(-c3cccnc3)cc(C(F)(F)F)c12	/	-1	-7	48*	7	10	-1
O=C(C[C@@H]1C[C@@H]2c3cc(NC(=O)c4cccnc4)ccc3O[C@@H]2[C@H](CO)O1)NCc1ccccn1	1	/	/	33	/	/	/
O=C(N[C@H]1CC[C@@H](CCn2cc(-c3cccnc3)nn2)O[C@H]1CO)c1ccccc1F	0	/	/	47*	3	i	2
c1ccc(CN(Cc2ccccc2)c2ncnc3c2nnn3Cc2ccccc2)cc1	0	-2	6	-1	/	/	/
Nn1c(SC/C=C/c2ccccc2)nnc1-c1cccnc1	/	-1	2	109*	4	-11	12
O=[N+]([O-])c1ccc(NN=Cc2ccc(O)cc2O)nc1	-3	/	-10	0	/	/	/
CC(=O)c1ccc(C(=O)N2CCCC(C(=O)c3ccc(Cl)cc3)C2)s1 (configuration not stated)	1	-5	13	49*	-6	7	-2
C#CCSc1nnc(-c2sc(-c3ccccc3)nc2C)n1C	/	-1	-2	60*	-3	-14	3

Screens as filed in PubChem BioAssay.
